L3MBTL1 inh – L3MBTL1 (human) inhibition; Potency, µM (highest dose often 57.1 µM), for inactives: at the top dose activity, negative = inhibition, most hits filed as inhibitors; 230,000 compounds, 0.66% hits; AlphaScreen L3MBTL1–H3K9me1 peptide binding; Q9Y468; note: % is set by controls: 0 for no effect and ±100 for the full control effect; nearly all actives have a fitted effect of over 60% in size
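Displacement of a biotinylated histone H3(1-15) peptide monomethylated at Lys9 (75 nM) from L3MBTL1 (50 nM) was measured by AlphaScreen after a 30 min room-temperature compound incubation; cefsulodin titration served as intraplate control.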
Sfp inh – inhibitors of Bacillus subtilis Sfp phosphopantetheinyl transferase. Potency, µM, without a hit: largest response in the series, negative = inhibition, usual class: inhibitors. Biochemical Sfp PPTase activity, qHTS. 310,000 compounds, 3.5% hits. AID 1490;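 note: the enzyme is Sfp with the accession as filed and its product quenches rhodamine fluorescence; 0% = enzyme reaction without inhibitor and -100% = no enzyme wells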
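Fluorescence-quenching assay: 15 nM Sfp-PPTase preincubated 15 min at room temperature with compound, then 5 uM rhodamine-CoA and 12.5 uM BHQ-2-labelled YbbR peptide added. Fluorescence (ex 525/em 598 nm) read at start and after 30 min; difference gives rate.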
G9a block – blocks human histone lysine methyltransferase G9a; Q96KQ7; G9a H3K9 monomethylation, AlphaScreen, 2 h; Potency, µM (series often up to 102 µM), for inactives: at the top dose activity, negative = inhibition, most hits filed as inhibitors; 350,000 compounds, 8.8% hits; note: % is set by controls: 0 for no effect and ±100 for the full control effect; nearly all actives have a fitted effect of over 75% in size
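Enzyme 20 nM + cpd, 15 min RT; add b-H3K9 pep 500 nM / SAM 20 uM; 2 h RT; anti-H3K9me1 Ab 0.5 ug/mL + SA donor / anti-rabbit acceptor beads 20 ug/mL each, 10 min; AlphaScreen read.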
JMJD2A Tudor – blocks the human JMJD2A Tudor domain. O75164. Potency, µM (titrated, usually from 114 µM), for inactives: top-dose activity change, negative = inhibition, hits mostly inhibitors. AID 504339. 390,000 compounds, 4.4% hits. AlphaScreen JMJD2A-Tudor / H3K4me3 peptide binding; note: % is set by controls: 0 for no effect and ±100 for the full control effect; nearly all actives have a fitted effect of over 50% in size
HP1b binding inh – blocks HP1-beta chromodomain binding to methylated histone tails | 390,000 compounds, 0.56% hits | Potency, µM (series often up to 114 µM), for inactives: at the top dose activity change, negative = inhibition, actives largely listed as inhibitors | AlphaScreen HP1-beta / biotin-H3K9me3 peptide binding | P83916 | AID 540317; note: nearly all actives have a fitted effect of over 70% in size
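AlphaScreen: HP1-beta (50 nM) preformed 30 min with biotin-H3(1-18)K9me3 peptide (50 nM) in PBS pH 7.4, 0.01% Tween-20. Compound added for 30 min at RT, then streptavidin donor/nickel chelate acceptor beads (10 ug/mL) for 30 min.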
BAZ2B block – BAZ2B (human) inhibition. Q9UIF8. AlphaScreen BAZ2B-H3K14Ac peptide displacement. Potency, µM (top dose mostly 114 µM), without a hit: at the top dose activity change, negative = inhibition, usual class: inhibitors. 360,000 compounds, 4.4% hits; note: % is set by controls: 0 for no effect and ±100 for the full control effect; nearly all actives have a fitted effect of over 60% in size
Target sequence (Q9UIF8 whole entry, looked up): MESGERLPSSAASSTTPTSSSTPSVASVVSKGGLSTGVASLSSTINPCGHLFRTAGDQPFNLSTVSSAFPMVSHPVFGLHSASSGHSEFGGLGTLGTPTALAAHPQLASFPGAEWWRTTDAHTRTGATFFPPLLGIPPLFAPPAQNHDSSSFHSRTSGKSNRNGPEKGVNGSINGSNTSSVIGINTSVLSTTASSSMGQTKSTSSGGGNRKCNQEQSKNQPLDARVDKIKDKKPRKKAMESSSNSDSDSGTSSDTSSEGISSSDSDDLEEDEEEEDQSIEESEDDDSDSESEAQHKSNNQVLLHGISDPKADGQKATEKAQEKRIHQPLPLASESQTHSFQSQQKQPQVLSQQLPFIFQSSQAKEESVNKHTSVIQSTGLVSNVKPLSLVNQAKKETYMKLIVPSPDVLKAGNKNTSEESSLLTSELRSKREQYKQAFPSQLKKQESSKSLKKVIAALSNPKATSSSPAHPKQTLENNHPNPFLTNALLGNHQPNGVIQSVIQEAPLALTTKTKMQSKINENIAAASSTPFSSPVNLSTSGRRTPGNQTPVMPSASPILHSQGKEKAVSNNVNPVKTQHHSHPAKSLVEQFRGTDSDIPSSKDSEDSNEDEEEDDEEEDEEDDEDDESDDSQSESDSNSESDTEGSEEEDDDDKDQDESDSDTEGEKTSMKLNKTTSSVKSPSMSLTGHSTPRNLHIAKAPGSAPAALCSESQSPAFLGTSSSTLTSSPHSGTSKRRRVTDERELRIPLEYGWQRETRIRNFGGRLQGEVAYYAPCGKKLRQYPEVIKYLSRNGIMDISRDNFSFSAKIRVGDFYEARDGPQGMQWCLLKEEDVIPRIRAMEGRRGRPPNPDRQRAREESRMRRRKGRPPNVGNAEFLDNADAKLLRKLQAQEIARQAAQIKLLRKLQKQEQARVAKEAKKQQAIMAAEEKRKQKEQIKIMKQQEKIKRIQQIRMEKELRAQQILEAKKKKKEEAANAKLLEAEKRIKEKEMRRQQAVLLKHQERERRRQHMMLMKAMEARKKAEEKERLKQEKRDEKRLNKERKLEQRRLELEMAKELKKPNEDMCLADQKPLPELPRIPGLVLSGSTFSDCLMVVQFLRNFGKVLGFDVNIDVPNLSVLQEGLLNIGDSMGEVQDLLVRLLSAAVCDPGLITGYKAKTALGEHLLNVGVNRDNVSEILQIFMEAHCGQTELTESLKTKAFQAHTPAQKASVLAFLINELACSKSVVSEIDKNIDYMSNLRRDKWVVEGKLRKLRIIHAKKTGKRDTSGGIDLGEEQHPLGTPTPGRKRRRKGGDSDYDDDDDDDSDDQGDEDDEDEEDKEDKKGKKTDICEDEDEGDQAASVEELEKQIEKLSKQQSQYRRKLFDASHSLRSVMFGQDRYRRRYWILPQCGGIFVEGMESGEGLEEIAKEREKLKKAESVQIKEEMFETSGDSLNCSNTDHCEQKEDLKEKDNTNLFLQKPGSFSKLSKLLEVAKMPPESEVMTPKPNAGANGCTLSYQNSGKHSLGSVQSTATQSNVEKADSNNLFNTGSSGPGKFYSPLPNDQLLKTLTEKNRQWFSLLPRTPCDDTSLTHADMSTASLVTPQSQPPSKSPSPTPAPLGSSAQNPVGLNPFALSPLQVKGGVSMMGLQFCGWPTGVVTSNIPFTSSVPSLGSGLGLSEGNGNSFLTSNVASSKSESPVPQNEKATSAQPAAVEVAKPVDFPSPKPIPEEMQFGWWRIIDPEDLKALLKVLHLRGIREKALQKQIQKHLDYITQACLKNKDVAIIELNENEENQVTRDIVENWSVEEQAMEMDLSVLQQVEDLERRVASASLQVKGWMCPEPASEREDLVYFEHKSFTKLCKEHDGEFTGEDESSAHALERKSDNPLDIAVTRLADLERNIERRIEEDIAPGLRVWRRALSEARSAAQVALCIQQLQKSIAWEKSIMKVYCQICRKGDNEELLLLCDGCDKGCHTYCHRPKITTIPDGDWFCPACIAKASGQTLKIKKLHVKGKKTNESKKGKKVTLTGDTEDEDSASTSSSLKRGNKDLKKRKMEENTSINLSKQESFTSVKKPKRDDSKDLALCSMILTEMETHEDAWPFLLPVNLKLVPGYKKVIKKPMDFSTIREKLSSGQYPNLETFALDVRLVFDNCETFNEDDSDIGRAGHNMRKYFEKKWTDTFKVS
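Complex of BAZ2B and biotin-H3K14Ac (50 nM apiece) forms over 30 min at RT, then faces library compounds up to 110 uM for another 30 min; AlphaScreen beads added, 20 min dark incubation, luminescence read.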
* marks the source's active call; other numbers are inactive results; ? = inconclusive; nt = no result shown; [ ] = dose if it differs, or a comment. In the library only some 12% were active in any assay of this set; here they are far more common. Calls come from the whole dose curve; as a rule, active = well fitted curve in the direction sought with a large enough effect; inconclusive = small, poorly fitted or top-dose-only effect, or another doubt; inactive = no such curve, though single readings can be large; an effect the other way counts as inactive or inconclusive. Potency is the fitted concentration of half-maximal effect.

SMILES	L3MBTL1 inh	Sfp inh	G9a block	JMJD2A Tudor	HP1b binding inh	BAZ2B block
COc1ccc(CNc2cc(-c3ccccc3OC)ncn2)c(OC)c1	nt	89µM*	-5%[0.501 µM]	nt	nt	nt
O=C(CNC(=O)c1ccc(Br)o1)Nc1ncccc1O	?	nt	28µM*	?	3%	79µM*
Cc1cc(O)c(C(C[N+](=O)[O-])c2ccc(Cl)cc2Cl)c(=O)o1 (centres undefined)	nt	?	4.5µM*	-14%	16%	?
CN(Cc1ccccc1)C(=O)COC(=O)c1cc(S(=O)(=O)N(C)C)ccc1N1CCCC1	-3%	nt	50µM*	-12%	22%	-19%
CCN(CC#CCC(O)(c1ccccc1)c1ccccc1)C(C)C	3%	?	-24%[59 µM]	-30%[57.1 µM]	6%	-10%
O=C(O)CSc1nnc(CNc2cccc(C(F)(F)F)c2)n1Cc1ccco1	-23%	40µM*	19%[59 µM]	-16%	45%	?
CC(=O)OCCBr	nt	-11%	nt	nt	nt	nt
O=C(NCCCn1ccnc1)c1ccc2nccnc2c1	nt	6%	nt	-11%	20%	50µM*
CCc1cccc(NC(=O)c2sc3nc4n(c(=O)c3c2C)CCC4)c1	nt	-4%	21%	-1%	20%	-18%
O=C(O)c1cc2nc(-c3cccs3)cc(C(F)(F)F)n2n1	-19%	3%	71µM*	-34%	20%	50µM*
C=CCc1ccccc1OCCn1c(C2CC(=O)N(Cc3ccc(F)cc3)C2)nc2ccccc21 (centres undefined)	nt	nt	-40%[59 µM]	-21%	9%	-14%
COc1ccc(N2CCN(c3oc(-c4ccc(COc5cccc(C)c5)o4)nc3C#N)CC2)cc1	nt	nt	?	?	19%	?
CC(C)(C)C(=O)CSc1ncccn1	nt	45µM*	?	?	29%	?
O=C(CN1CCCCC1)Nc1ccc(S(=O)(=O)N2CCCCCC2)cc1	-2%	15%	?	-15%	19%	3%
Cc1ccc(/C=C/C(=O)N2CCN(S(=O)(=O)c3cccs3)CC2)o1	nt	14µM*	7.9µM*	-34%	-11%	-36%
CCOC(=O)Cc1csc(NC(=O)c2sc3nc4cc(C)ccc4cc3c2N)n1	1%	?	71µM*	40µM*	3%	13%
Nc1nc2c(s1)C(=O)CC(c1ccccc1)C2 (centres undefined)	nt	45µM*	10%[12.7 µM]	-19%	42%	7%
O=C(O)c1cc(-c2ccc(N3CCOCC3)cc2)nn1-c1ccccc1Cl	-9%	?	56µM*	?	31%	nt
CCCOCC1CC(CCc2nc(=S)[nH][nH]2)C(=O)O1 (centres undefined)	9%	56µM*	1.8µM*	5µM*	?	-2%
CCn1c(=O)c(=O)[nH]c2cc(C(=O)NC3CCCC3)ccc21	8%	18%	0%	13µM*	-15%	-2%
